PAX8 reporter = inhibitors of PAX8 transcriptional activity in RMG-I cells | RMG-I TPO-luciferase reporter, SteadyGlo, 24 h | inhibition, % at 12.6 µM | 360,000 tested, 1.2% active | AID 652154;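 active = mean replicate inhibition at least 60% with every replicate also reaching 60%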;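 note: luciferase light reporting Pax8 driven TPO promoter activity; plate controls were median of neutral control wells for no effect and mitoxantrone controls for full effect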
SIRT5 inh = sirtuin-5 (human) deacylase inhibition. AID 652115. inhibition, % at 15 µM. 330,000 tested, 1.1% active. Purified SirT5, succinyl-peptide AMC, trypsin-coupled fluorescence. Q9NXA8; in the data active = inhibition above about 15%
Target sequence (Q9NXA8 whole entry, looked up): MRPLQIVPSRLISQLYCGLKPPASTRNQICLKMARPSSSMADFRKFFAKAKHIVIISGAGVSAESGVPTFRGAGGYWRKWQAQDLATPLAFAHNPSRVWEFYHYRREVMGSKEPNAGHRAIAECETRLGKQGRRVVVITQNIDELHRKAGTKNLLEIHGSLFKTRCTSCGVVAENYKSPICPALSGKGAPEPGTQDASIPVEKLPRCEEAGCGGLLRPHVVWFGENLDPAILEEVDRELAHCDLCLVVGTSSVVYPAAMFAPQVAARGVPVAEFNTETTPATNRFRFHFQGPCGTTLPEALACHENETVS
EWS-Fli block = blocks EWS/Fli oncoprotein-driven transcription; A673 NR0B1-luciferase reporter, viability-normalised; inhibition, % at 12.6 µM; 350,000 tested, 0.67% active; AID 651661;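 active = mean inhibition of at least 50% after viability correction, with every replicate also passing that limit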;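 note: firefly luciferase signal divided by Alamar Blue viability fluorescence both relative to DMSO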
Ecoli rRNA inh = inhibitors of bacterial rRNA selective over humanized ribosomes; E. coli WT GFP vs humanized-ribosome RFP mutants, fluorescence, 24 h; hits give low values; DMSO median 0, no signal -100; GFP signal change (wild-type ribosome), % (concentration not given with the values); 350,000 tested, 1.6% active; AID 720706;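 active = significant combined selectivity score with lowered wild-type GFP, culture density cut under 30%, mutant RFP and density less affected; inactive = any of these conditions unmet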
LGR2 inh = blocks bursicon-induced cAMP signaling via Drosophila LGR2. HEK293 LGR2, CRE-luciferase, bursicon-stimulated, 4 h. inhibition, % at 9.99 µM. 380,000 tested, 0.35% active;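 active = drop in luminescence signal, shown as inhibition above about 50% in the replicate tests, limit read from the data, passing the limit was not always enough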;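 note: agonist challenge used bursicon conditioned medium at about half maximal strength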
PGC1a acetyl inh = lowers PGC1a acetylation signal in U2OS cells; AlphaScreen anti-acetyl-lysine; with virally co-expressed GCN5 acetyltransferase; inhibition, % at 15.6 µM; 350,000 tested, 0.17% active;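 active = every replicate shows inhibition of at least 40%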;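 note: 0% = neutral control wells and 100% = positive control wells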
* = called active by the depositor; / = no result shown. Compounds with a hit are over-represented: about 3.4% of the library has one in this group of screens.

SMILES	PAX8 reporter	SIRT5 inh	EWS-Fli block	Ecoli rRNA inh	LGR2 inh	PGC1a acetyl inh
CC(C)C[C@H](NC(=O)c1nc[nH]c1C(=O)NC1CCNCC1)C(=O)OC(C)(C)C	-21.2	17.5*	-8.4	2.9	/	-32.2
CC(C)CC#Cc1ccc2c(c1)O[C@H](CN(C)S(=O)(=O)c1ccc(F)cc1)[C@@H](C)CN([C@@H](C)CO)S2(=O)=O	101.3*	8.3	19.0	-3.9	26.4	5.4
O=[N+]([O-])c1ccc(NN=Cc2cccc([N+](=O)[O-])c2)cc1	-11.9	/	-23.5	2.2	-7.2	11.0
CO[C@@H]1CN(C)C(=O)c2cc(NS(C)(=O)=O)ccc2OC[C@H](C)N(C(=O)C2CC2)C[C@H]1C	-11.3	4.3	5.5	3.6	-9.8	4.5
N#C[C@@H]1[C@@H](c2ccc(C#Cc3ccccc3F)cc2)[C@@H](CO)N1C(=O)C1CCCCC1	-9.3	5.0	-40.1	-0.4	-4.3	3.7
CCCN(CC1CC1)C(=O)CSc1ncnc2sccc12	21.2	-3.0	-5.5	-18.3*	8.3	-0.4
Cc1ccc(NS(=O)(=O)c2ccc(-c3csc(C)n3)s2)c(C)c1	17.1	1.5	0.5	-38.2*	-1.7	/
COc1cccc(CC(=O)Nc2nc(-c3cc(OC)ccc3OC)cs2)c1	-5.4	-1.5	-17.5	-23.5*	1.4	/
Cc1cc(C(=O)N/N=C/c2cc(Br)cc(Br)c2OC(=O)c2cccc(F)c2)n[nH]1	12.6	-1.4	12.2	-31.0*	34.4	6.0
CO[C@H]1CN(C)C(=O)c2ccc(NC(=O)C3CC3)cc2OC[C@H](C)N(CC2CCCC2)C[C@H]1C	0.0	3.4	5.2	3.5	17.4	9.7
COc1ccc(NC(=O)c2ccccc2-c2ccccc2C(=O)O)cc1	15.2	-5.8	5.1	2.9	-0.5	-2.5
COc1ccc2c3c([nH]c2c1)[C@@H](CO)N(C(=O)c1cccc(F)c1)CC31CN(C(=O)c2cccc(F)c2)C1	-3.4	7.7	14.7	-7.0	-33.0	/
CCN(c1ccccc1)S(=O)(=O)c1ccc(Cl)c(NC(=O)CN2C(=O)NC3(CCCC3)C2=O)c1	-2.3	16.4*	-1.6	-27.1	1.5	7.8
COc1ccc(CC(=O)Nc2nc(-c3cc(OC)ccc3OC)cs2)cc1	-13.9	8.8	-12.7	-21.8*	-4.0	8.9
CCCNC(=O)C[C@H]1CC[C@@H]2[C@@H](COc3ccc(NC(=O)c4cccc(Cl)c4)cc3C(=O)N2C)O1	4.5	2.2	-15.8	-5.6	14.1	-4.8
C[C@@H]1CN([C@H](C)CO)C(=O)c2c(c3ccccc3n2C)-c2ccccc2CO[C@@H]1CN(C)S(=O)(=O)c1ccc(F)cc1	/	/	/	1.5	/	/
Cc1ccccc1-c1ccc([C@H]2[C@H]3CN(C(=O)Cc4ccccn4)CC(=O)N3[C@H]2CO)cc1	-11.4	3.1	-0.2	1.2	-1.7	10.9
COC(=O)[C@@H]1[C@@H](CO)[C@@H]2Cn3c(ccc(-c4ccncc4)c3=O)[C@@H]2N1Cc1cccc(F)c1	5.9	5.6	3.3	-1.0	7.4	/
O=C(CC1CC1)N1[C@@H](CO)[C@@H]2c3ccccc3N(S(=O)(=O)c3ccc(F)cc3)C[C@@H]21	11.5	25.5*	10.5	-1.1	-2.1	-8.5
C[C@@H]1CCCCO[C@H](CN(C)C(=O)Nc2ccc(F)cc2)[C@@H](C)CN([C@H](C)CO)C(=O)c2cc(NC(=O)Nc3ccc(C(F)(F)F)cc3)ccc2O1	6.3	-0.1	-14.4	6.7	-1.6	7.1
NNC(=O)Cn1c(-c2ccccc2)cc2ccccc21	14.8	21.2*	18.2	9.2	-8.2	/
NCCNC(=O)c1c(NC(=O)c2ccccc2)sc2c1CCCC2	-44.7	1.3	-111.8	-22.0*	-43.3	0.0
O=C1O[C@@H](c2ccccc2)[C@@H](c2ccccc2)N2[C@@H](c3ccccc3OCCO)[C@]3(C(=O)Nc4ccc(C#CCCO)cc43)[C@@H](C(=O)N3CCCCCCC3)[C@H]12	92.5*	6.1	12.8	/	/	/
C=CCN=C1NC(CCc2ccccc2)C(C(=O)OC)=C(C)N1Cc1cccc(C(F)(F)F)c1 (stereo not drawn)	32.4	/	27.4	-51.2	62.0*	/
C[C@@H]1CN([C@H](C)CO)C(=O)Cc2cc(NC(=O)Nc3cccc4ccccc34)ccc2O[C@H]1CN(C)Cc1ccc2c(c1)OCO2	-8.1	16.5*	11.6	-5.9	6.7	-1.0
